The term AC50 denotes the midpoint of the concentration-response curve, whichever way the signal moves.

The structures appear in SMILES notation. Records with an inconclusive call do not appear. Activity calls are given as the source filed them. How the source made its calls: active means hit-call score of the fitted dose curve at least 0.9, where 1 is the maximum; inconclusive means response in the unintended direction; inactive means score below 0.9.

The assay can be described thus: CCTE_Mundy_HCI_iCellGABA_NOG_NeuriteCount: CCTE's Neurite Outgrowth Assay in iCellGABA cells for Neurite Count, Mundy Lab. The protocol: CCTE_Mundy_HCI_iCellGABA_NOG is a multiplexed, cell-based-readout assay that uses iCell GABANeurons from FUJIFILM Cellular Dynamics, Inc. (FCDI), human GABAergic enriched neurons derived from induced pluripotent stem (iPS) cells, with measurements taken at 50.33 hours after chemical dosing in a microplate: 96-well plate.CCTE_Mundy_HCI_iCellGABA_NOG_NeuriteCount is one of four components of the CCTE_Mundy_HCI_iCellGABA_NOG assay. It measures neurite outgrowth related to number of neurites using High Content Imaging of fluorescently labelled markers.Data from the assay component CCTE_Mundy_HCI_iCellGABA_NOG_NeuriteCount was analyzed at the endpoint CCTE_Mundy_HCI_iCellGABA_NOG_NeuriteCount in the positive analysis fitting direction relative to DMSO as the negative control and baseline of activity. Using a type of morphology reporter, loss-of-signal activity can be used to understand developmental effects.
Exposure starts 2 hours post-plating by adding 10 ul of the working solution to 90 ul of media in the wells for a 1/10 dilution. Forty-eight hours after chemical treatment cells are fixed by direct addition of 100 ul of warm (37C) Dulbecco's phosphate buffered saline (DPBS) fixative solution containing 8% paraformaldehyde, 8% sucrose, and 0.1% of 3 mg/ml Hoechst 33342 into each well. Primary antibodies are prepared by dilution in Immunocytochemical Staining Buffer (ISB), 10X Dulbecco's PBS, 0.1% Saponin, 5% Bovine Serum Albumin, 0.5% NaN3 (Sodium Azide) and betaIII-tubulin (rabbit anti-betaIII-tubulin, 1:800) followed by Alexa Fluor-488 secondary (1:500) to label neuronal cell bodies and neurites. A Cellomics ArrayScan VTi HCS Reader is used for automated image acquisition and analysis of neurite outgrowth.
Consider `CCOP(=O)(SC(C)CC)N1CCSC1=O` (centres undefined), for which the result was inactive. Turning to `CNC(=O)CSP(=S)(OC)OC`, the compound was called inactive. For the compound `CCOP(=S)(OCC)Oc1nc(Cl)c(Cl)cc1Cl`, the AC50 is 30.1 µM (active). As to `CCOP(=S)(OCC)Oc1cc(C)nc(C(C)C)n1`, the AC50 is 76.5 µM (active).

With `COP(=O)(OC)OC=C(Cl)Cl`, the outcome was inactive.

For `CCOP(=S)(OCC)SCSCC`, the call was inactive. The same measure, in the same setting: the result for `CNC(=O)CSP(=O)(OC)OC` reads “inactive”. Consider `CCCCSP(=O)(SCCCC)SCCCC`, for which the AC50 is 65.2 µM (active). Take `CCOP(=S)(OCC)OC(Cl)C(Cl)(Cl)Cl` (centres undefined): the AC50 was 29.7 µM (active). Still for that read-out and setting: the result for `COP(=O)(OC)O/C(=C\Cl)c1cc(Cl)c(Cl)cc1Cl` reads 66.5 µM (active); that for `CCOP(=S)(OCC)Oc1ccc2c(C)c(Cl)c(=O)oc2c1`, 71.2 µM (active). With `CCOC(=O)CC(SP(=S)(OC)OC)C(=O)OCC` (centres undefined), the AC50 is 74.1 µM (active). As for `CCN(CC)c1nc(C)cc(OP(=S)(OC)OC)n1`, the AC50 was 89.1 µM (active). In the case of `CCOP(=S)(OCC)SCSC(C)(C)C`, the AC50 was 81.4 µM (active). On the same count and under the same terms, under `COP(=S)(OC)SCN1C(=O)c2ccccc2C1=O` stands 74.2 µM (active). In the case of `COP(N)(=O)SC` (centres undefined), the call was inactive.

In the case of `CCOP(=O)(OCC)Oc1nc(Cl)c(Cl)cc1Cl`, the outcome was inactive. On the same count and under the same terms, under `COP(=O)(OC)O/C(C)=C/C(=O)N(C)C` stands “inactive”. The same measure, in the same setting: under `COP(=O)(OC)C(O)C(Cl)(Cl)Cl` (centres undefined) stands “inactive”; under `CCOC(=O)CC(SP(=O)(OC)OC)C(=O)OCC` (centres undefined), “inactive”. Turning to `COP(=O)(NC(C)=O)SC` (centres undefined), the result was inactive. On to `COP(=O)(OC)OC(Br)C(Cl)(Cl)Br` (centres undefined), for which the concentration at half-maximal activity (AC50) is 16.1 µM (active). For the compound `CCOP(=S)(Oc1cnc(C(C)(C)C)nc1)OC(C)C` (centres undefined), the compound was called inactive. Still for that read-out and setting: under `CCCSP(=O)(OCC)Oc1ccc(Br)cc1Cl` (centres undefined) stands “inactive”.

The values are drawn from PubChem BioAssay AID2284362 (EPA ToxCast).
